# EBV gp42 inh: Epstein-Barr virus gp42 inhibitors, primary screen, biochemical, uHTS, fluorescence polarization | Fluorescence polarization binding assay, mP read-out | inhibition, % (tested at 21.74 µM) | actives 0.42% (n = 220,000); in the data active = inhibition above about 50%
# Target sequence (Q1HVG2 whole entry, looked up): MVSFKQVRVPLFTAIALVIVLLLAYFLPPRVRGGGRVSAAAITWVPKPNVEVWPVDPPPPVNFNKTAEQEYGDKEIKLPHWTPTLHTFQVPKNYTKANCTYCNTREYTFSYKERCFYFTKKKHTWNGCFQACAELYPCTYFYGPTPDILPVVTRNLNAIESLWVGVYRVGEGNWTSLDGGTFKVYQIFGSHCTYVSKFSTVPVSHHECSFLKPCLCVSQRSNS
# MEX-5 binding: MEX-5 zinc finger RNA-binding disruptors – biochemical, C. elegans, fluorescence polarization, MLPCN library, primary screen | actives 0.38% (n = 300,000) | Zinc finger protein mex-5 (Caenorhabditis elegans), Q9XUB2 | activity score (negative = inhibition of binding), % at 10 µM | AID 1832, 2009 | MEX-5/FITC-TCR2 RNA binding; hits give low values;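 active = inhibition past about -25% in most replicates, and total fluorescence under double the plate's negative control median, limit read from the data; inconclusive = replicates evenly split on the limit, or fluorescence at least double controls; inactive = too little inhibition in most replicates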;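 note: 0% = DMSO and -100% = 5 µM competing unlabeled TCR2 RNA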
# ZTA DNA inh: blocks Epstein-Barr virus ZTA, an EBNA-1 counter-screen. inhibition, % at 11 µM. ZTA-DNA binding, fluorescence polarization. actives 0.15% (n = 320,000); in the data active = inhibition above about 33%
# Target sequence (P03206 whole entry, looked up): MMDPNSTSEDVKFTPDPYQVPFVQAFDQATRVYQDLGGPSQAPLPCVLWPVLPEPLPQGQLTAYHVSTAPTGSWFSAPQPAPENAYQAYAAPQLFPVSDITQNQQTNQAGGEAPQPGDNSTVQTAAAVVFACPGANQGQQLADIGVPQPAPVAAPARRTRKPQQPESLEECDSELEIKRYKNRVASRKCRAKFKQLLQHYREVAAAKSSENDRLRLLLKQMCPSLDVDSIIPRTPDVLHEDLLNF
# EBNA-1 inh: EBNA-1 DNA-binding inhibitors, primary screen, biochemical, fluorescence polarization; actives 0.34% (n = 300,000); inhibition, % at 14.8 µM; in the data active = inhibition above about 28%
# * = called active by the depositor; u = inconclusive; x = no result given; + = active, no number. Rows were chosen to be rich in hits. Some 1% of all compounds tested hit in one or more screens of this group.
SMILES,EBV gp42 inh,MEX-5 binding,ZTA DNA inh,EBNA-1 inh
COc1cc(/C=C2/SC(=S)N(Cc3ccccc3)C2=O)cc(Cl)c1O,x,5,-1,-20
CC(C)C(C(=O)O)N1C(=O)/C(=C/C=C/c2ccco2)SC1=S (stereo not given),6,-35*,99*,42*
O=C(O)C1Nc2c(O)cccc2C2C=CCC12 (stereo not given),108*,x,30,42*
O=C(Nc1ccccc1F)c1coc(=O)c(Br)c1,4,-56*,-9,-9
CC1CN(C(=O)c2ccccc2OCc2ccc(Cl)cc2Cl)CC(C)O1 (stereo not given),x,x,-4,x
Fc1ccc(C2=CC(c3ccco3)n3ncnc3N2)cc1 (stereo not given),26,-51*,-4,3
CC(C(=O)OCC(=O)c1ccc(F)cc1)N1C(=O)C2C3C=CC(C3)C2C1=O (stereo not given),x,0,-7,0
Cc1ccc2oc(=O)c(/C=C(\O)c3cccs3)nc2c1,-79,-45*,9,-4
COc1ccc(/C=C2\SC(=S)N(c3cccnc3)C2=O)cc1,-3,-6,11,0
COc1cc(NS(=O)(=O)c2ccc(-c3ccc(=O)[nH]n3)o2)cc(OC)c1OC,x,0,2,-2
O=C1NC(=S)S/C1=C\c1ccc(SCc2ccco2)o1,-53,x,92*,27
CCOc1ccc(C2C=C(c3ccc(F)cc3)Nc3ncnn32)cc1 (stereo not given),53*,-1,5,4
Cc1cc(C)cc(N2CC(O)=C(c3nc4ccccc4c(=O)[nH]3)C2=N)c1,-26,0,2,0
C#CCOCCOCCOCCNc1nc(N2CCN(C(=O)CCCCCCCCCCNC(=O)[C@H](CO)n3cc(CCCCCN)nn3)CC2)nc(N2CCN(C(=O)CCCCCCCCCCNC(=O)[C@H](CCCN=C(N)N)n3cc(C[C@@H](C)CC)nn3)CC2)n1,x,x,105*,13
COc1cc2c(cc1OC)-c1cc3ccc4c(c3c[n+]1CC2)OCO4,126*,u,0,-7
NC1=NC(=O)/C(=C\c2ccc(-c3ccc(Cl)cc3)o2)S1,x,-5,-6,-16
Oc1ccc(/C=N/N2CCCCC2)c(O)c1O,x,-29*,-6,-18
O=S(=O)(Nc1ccc(-c2ccc3nncn3n2)cc1)c1cccs1,x,0,-10,-5
Cn1c(=O)c(-c2cc(=O)[nH][nH]2)c(O)c2ccccc21,-4,-30*,-8,2
CCOC(=O)C1C(=O)C=C(/C=C/c2ccc(N(C)C)cc2)CC1c1ccccc1 (stereo not given),103*,u,-2,-3
Cc1ccc(-c2nnc(Nc3ccc(CC(N)=O)cc3)c3ccccc23)cc1S(N)(=O)=O,x,-32*,7,-4
CCOc1ccc(N2CC(C(=O)Nc3cccc(C(=O)NC4CC4)c3)CC2=O)cc1 (stereo not given),x,x,-2,x
O=C(CCCc1nc(-c2ccc(Cl)cc2)no1)NC1CCCC1,x,0,3,-7
O=C(Nc1nnc(-c2ccccc2Cl)o1)c1cc2cc([N+](=O)[O-])ccc2s1,68*,x,x,x
Cc1ccc(C2C(C(=O)c3ccco3)=C(O)C(=O)N2c2nnc(C)s2)cc1 (stereo not given),77*,-11,3,7
SMILES,EBV gp42 inh,MEX-5 binding,ZTA DNA inh,EBNA-1 inh
Cc1cc(Cl)cc2c(N=Nc3ccccc3C(=O)O)c(O)[nH]c12,x,-1,14,7
Cc1cc(NC(=O)Cc2cccs2)no1,71*,x,17,5
Cc1ccc(C)c(S(=O)(=O)N2CCN(C(=O)C3CCN(C(=O)c4ccc(F)cc4)CC3)CC2)c1,x,1,2,-1
O=C(Nc1ccncc1)Nc1ccc(F)cc1F,73*,2,-3,-1
CCC(=O)OC1(C)C(=O)C=C2C=C(CCCC(=O)OC)OC=C2C1=O (stereo not given),x,-31*,3,5
COc1ccc(N(CC(=O)NCc2ccco2)C(=O)CNS(=O)(=O)c2ccc(Cl)cc2)cc1,x,-1,-11,-1
CC(=O)Nc1ccc2nc3c(=O)n(C)c(=O)n(C)c3nc2c1,102*,-13,0,6
COc1cc(Cl)ccc1OCc1cc(C(=O)NCc2cc(C(C)C)no2)no1,x,1,-15,5
O=C(NNC(=O)c1ccccc1O)c1ccc(S(=O)(=O)Nc2ccccc2F)cc1,x,-26*,1,1
Cc1ccc(C)c(NC(=O)CSc2ccc(-c3cccs3)nn2)c1,-10,0,12,25
Cn1c(/N=C/c2c(O)ccc3ccccc23)nc2ccccc21,157*,x,-5,-6
Cc1nc(C)c2c(=O)cc(-c3ccccc3)[nH]c2n1,-20,0,16,5
CCOC(=O)/C(C#N)=C/c1ccc(-c2ccsc2C(=O)OC)o1,45,-55*,8,-2
O=C(CC1C(=O)NCCN1Cc1ccccn1)NCCc1ccccc1F (stereo not given),x,-1,-10,-7
C/C(=N\Nc1ccc(C(=O)c2c(C)cc3ccccn23)cc1[N+](=O)[O-])c1ccc(O)cc1,-21,1,4,2
COc1ccc(NC(=O)CN2C(=O)NC(c3ccccc3)(c3ccccc3)C2=O)cc1OC,x,-2,-3,1
CC1CCCCN1C(=O)NC1CC(=O)N(c2ccc3c(c2)OCCO3)C1 (stereo not given),x,3,-2,1
Cc1nc(Nc2ccc(Cl)cc2)c2oc3ccccc3c2n1,x,0,-1,0
CCOCc1c(C(=O)NCc2ccccc2CN2CCCC2)oc2ccccc12,x,x,-8,x
CCN(CC)c1ccc2cc(NC(=O)CCC(=O)O)c(=O)oc2c1,74*,-68*,5,-1
COc1ccc(C2C=C(c3ccc(Br)s3)Nc3ncnn32)cc1OC (stereo not given),91*,u,6,2
Cc1cn2c(=O)c(C(=O)N3CCN(c4ccccc4Cl)CC3)cnc2s1,x,0,13,3
O=C(NNC(=O)c1cc(-c2ccncc2)nc2ccccc12)c1ccccc1O,x,-1,-15,-8
N#Cc1c(SCC(N)=O)nc2c(c1-c1ccc(O)cc1)CCCC2,111*,1,1,7
c1ccc2[nH]c3cc4ncnc4cc3nc2c1,+,-81*,15,-3
COc1ccc(CNS(=O)(=O)c2ccc3c(c2)NC(=O)C(C)S3)cc1 (stereo not given),x,1,8,7
CC(=O)c1ccc(-c2ccc(/C=C(/Sc3n[nH]c(C)n3)C(=O)O)o2)cc1,-21,-35*,17,4
CC(C(=O)Nc1ccc(C(=O)O)c(O)c1)N1C(=O)/C(=C\c2ccco2)SC1=S (stereo not given),x,-26*,27,2
COc1nc(N/N=C/c2ccc(-c3cccc([N+](=O)[O-])c3)o2)nc(N2CCOCC2)n1,92*,-1,x,x

# Bioassay records from PubChem BioAssay.
